Whole data set: some 24,000 sequences, median “enrichment r” near 0.99, cut for the highest 2% near 3.7. What follows is part of a selection rich in the highest values, with near analogues and random picks from the rest.

Data on 13 molecules can be found in PMC12136788.

T1: UNK ZnF1-3 (human, UniProt Q9C0B0 31-174)
T1 sequence: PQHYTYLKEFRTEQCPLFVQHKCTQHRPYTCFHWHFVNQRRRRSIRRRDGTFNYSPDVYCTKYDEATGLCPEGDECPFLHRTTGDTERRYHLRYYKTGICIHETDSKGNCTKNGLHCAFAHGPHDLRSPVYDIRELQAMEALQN

B1: 55316162_55316282_4585_3pUTR_ENSMUSG00000018583_ENSMUST00000018727|mouse|control|control (ssRNA)
RNA: GGGAGUUCUACAGUCCGACGAUCUGACAACAGGGACUCCUGCCUAAGAGUAUCUUGCUGCUCUUCCAGGACAUAAGUUCGAUUCCCAGCACCUGUGUAGGAGGGCUCACUCACCUGUAACUCCAGCUCCAAGGGGCCACAGGCCAACAGAGGAUUGAGCAUCA
B2: chr17:56739783:56739784:+_ENSMUSG00000071054_ENSMUST00000095224|mus_mus|FALSE|FALSE (ssRNA)
RNA: GGGAGUUCUACAGUCCGACGAUCAUAUCUGCUAAACAGGUUCUUCAGAUCCGUGGCUCUGGUUGUAGACGAAAGGCCACUAACCCAGAAAUUCCUACCACAGCUGCUGCGACCCUUCUCUUCUCGGGAAAGCCUUUUUGUAUCCAACAGAGGAUUGAGCAUCA
B3: chr1:163112212:163112213:-_ENSG00000143248_ENST00000313961|hu_hu|hu_hu_hu_mus_False|78_88 (ssRNA)
RNA: GGGAGUUCUACAGUCCGACGAUCUUUUAUUAUCAGUAAGAGUGAGUCACAUAGUACAUAAAGUAUUGGAUACAAUAAUCAGGAAACAAACACUAUUGGUCCAGAAUUUAAAACUUUAUGAGCGAAGUGCUGGCACAGGACUUACAACAGAGGAUUGAGCAUCA
B4: chr1:163112212:163112213:-_ENSG00000143248_ENST00000313961|hu_hu|FALSE|FALSE (ssRNA)
RNA: GGGAGUUCUACAGUCCGACGAUCUUUAUUUAUCCAGAAGCAUGAGUCACAUAGUACAUAAAGUAUUGAAUACAAAAUUCUAAAGAUAAACACAAUUUUUCUUGAAUUUAAAAUAUAUGGGAUAAAUGCUUACAAAUGGAUUUACAACAGAGGAUUGAGCAUCA
B5: chr2:61705769:61705770:-_ENSG00000082898_ENST00000401558|hu_hu|motif|central (ssRNA)
RNA: GGGAGUUCUACAGUCCGACGAUCAAAUGGGCAUGAAGUAAAAUUUUUAAAAAUGCCUUAAUUUUCAACUUCAUGCAAACGGAAUAAAGAUGACCAAAACAAAAGCUUAAACAAUGGAAGGAUAUUUCACAGAAAAUUUCUUAUCAACAGAGGAUUGAGCAUCA
B6: chr5:145543945:145543946:-_ENSG00000133706_ENST00000545646|hu_mus|FALSE|FALSE (ssRNA)
RNA: GGGAGUUCUACAGUCCGACGAUCCUGAACGGCCAGUGGUGGGAAAUAAUCAAGCCAGUGCUCUGCUUCAGAAAACUUCACUAUGUCGUCAUCAGAGAGCCCAAGGGAUUUCAUAAUGUCCCACUGGUACUUAGAAGAUCCUGCCAACAGAGGAUUGAGCAUCA
B7: chr7:141445308:141445309:+_ENSG00000106028_ENST00000265304|hu_hu|hu_hu_hu_mus_False|28_98 (ssRNA)
RNA: GGGAGUUCUACAGUCCGACGAUCUAUGAUUGUUGUUGCUUGUCGCCUCACAUUGUUUUUAUCCAUGUACUCGCCAUAGUCCACUUUCCCUUCCACAAAUAUACGAGACCCCUUUUUCACAUACUGAUAUGCCACAUCUCUGAGCAACAGAGGAUUGAGCAUCA
B8: 39165641_39167405_4275_CDS_ENSMUSG00000037475_ENSMUST00000047037|mouse|control|control (ssRNA)
RNA: GGGAGUUCUACAGUCCGACGAUCUGAAGAGUCCUUGAGAUCGAUGAGACUGUCCUUUACUGUGGAGGAAUGUGAUGGAGAAGGAUGACUAUCAAUUUUGCGGCGUUUUUGUUCCCUGUCAGGCUCCGAGAUAUCUGAUCGGGGCAACAGAGGAUUGAGCAUCA
B9: chr9:58044877:58044878:-_ENSMUSG00000051243_ENSMUST00000114144|mus_hu|FALSE|FALSE (ssRNA)
RNA: GGGAGUUCUACAGUCCGACGAUCUCCCAGAGGCUGGGAAGGGGGUGUUAGCACCAGACCCGAAAUGUCGCUGUCUUUGAAAACAACGAAAACAGGAAAAUCUGAGCGCGGAGCUGAAAGGCGCCCCAGGCACCGGGCUGGACUCAACAGAGGAUUGAGCAUCA
B10: chr11:87793471:87793472:-_ENSMUSG00000020483_ENSMUST00000020775|mus_mus|mus_mus_mus_hu_False|68_108 (ssRNA)
RNA: GGGAGUUCUACAGUCCGACGAUCUGGGGGCUGGGGAAAAAGAAUAAGCUGGAUCCCCCACCCCCCCACAGUGUCAACCCUACACGAGAGUUUUGAAGGCGACUCAUGAAAAUCAGCAGCUCAAACGGCAAUGACCACCCCACCCAACAGAGGAUUGAGCAUCA
B11: chr11:46405157:46405158:+_ENSG00000110492_ENST00000395566|hu_hu|hu_hu_hu_mus_False|28_98 (ssRNA)
RNA: GGGAGUUCUACAGUCCGACGAUCCCCUCCCCACUUUGGCUGGGGAGUGUGGGCGUGAGAGGACAGGCGUGAUUGACAGAGCUGACAGGAAGACAAAAGGCACUGGUGGGUCACAUCUUGGGCCUGUGGGAGAGGAGGGCUCCGCAACAGAGGAUUGAGCAUCA
B12: chr8:114060920:114060921:+_ENSMUSG00000033545_ENSMUST00000095176|mus_hu|FALSE|FALSE (ssRNA)
RNA: GGGAGUUCUACAGUCCGACGAUCCCACUUCUCAGCAGCAGGGGGAGGGCUGGGCGAGCAUAAAGGGGGAGGGAGUCAAAAAGGAGACCCGGAGGGAGAAAAGGAAAAAAAGCAAAAGGAAAAAAGGAAAAAACCCGCGGGGCGCAACAGAGGAUUGAGCAUCA
B13: 11472005_11472125_940_CDS_ENSG00000105520_ENST00000251473|human|control|control (ssRNA)
RNA: GGGAGUUCUACAGUCCGACGAUCCUUGCAGGGGAAGGCGCGGCGCGCGGCGGCCACGAGGCUGGGACUGCCAGCGCAGGCACCCUGGUCAGUGACAAAGCGGUCGGGACCUGGCCGAUCCGGAGAAGGUGGCAGGCAGCCCAGCAACAGAGGAUUGAGCAUCA

The target of the experiment is T1, UNK ZnF1-3. Put plainly: nsRBNS (natural sequence RNA bind-n-seq); RBNS binding buffer (assumed for nsRBNS): 25 mM Tris pH 7.5, 150 mM KCl, 3 mM MgCl2, 0.01% Triton X-100, 500 ug/ml BSA, 20 U/ml SUPERase-In, 4 C; UNK is unkempt and MSI1 is Musashi-1; names of the RNAs are library labels; protein concentration not given here; high values mean tight binding.
B1 returned a binding signal of 0.768 enrichment R. Then B2, with 0.796 enrichment R. Under B3 stands 1.53 enrichment R; under B4, 7.3 enrichment R; under B5, 2.43 enrichment R. Regarding B6, the binding signal stood at 0.979 enrichment R. Then B7, with 0.605 enrichment R; and B8, with 1.19 enrichment R; and B9, with 1.01 enrichment R.

In the case of B10, the binding signal stood at 1.65 enrichment R. Then B11, with 2.01 enrichment R. Under B12 stands 5.92 enrichment R. Then B13, with 0.958 enrichment R.
